Test results taken from PubChem BioAssay AID2174 (The Scripps Research Institute Molecular Screening Center, 2009).
Hit rate of the full screen: of about 320,000 compounds, about 500 (0.16%) were called active. This is one part of a sample in which actives are shown more often than they occur.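 The calls were made as follows: active = inhibition above the mean of all tested compounds plus 3 SD, set per campaign (cut at about 14% in these data); inactive = the rest.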

The molecules below were run against Acyl-protein thioesterase 1 (Homo sapiens) (UniProt O75608) (assay: inhibition of human lysophospholipase 1 – biochemical, fluorescence polarization, FP-Rh probe ABPP, counter-screen for PME1 inhibitor project, primary screen (AID 2174;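 also: inhibitors block serine hydrolase probe labeling of LYPLA1 so polarization falls; 0% = enzyme with DMSO and 100% = wells lacking LYPLA1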)). Settings: recombinant LYPLA1, FP-Rh probe fluorescence polarization; at 5.9 µM; stronger effect = higher value.
Acyl-protein thioesterase 1 (Homo sapiens), sequence (O75608 whole entry, looked up): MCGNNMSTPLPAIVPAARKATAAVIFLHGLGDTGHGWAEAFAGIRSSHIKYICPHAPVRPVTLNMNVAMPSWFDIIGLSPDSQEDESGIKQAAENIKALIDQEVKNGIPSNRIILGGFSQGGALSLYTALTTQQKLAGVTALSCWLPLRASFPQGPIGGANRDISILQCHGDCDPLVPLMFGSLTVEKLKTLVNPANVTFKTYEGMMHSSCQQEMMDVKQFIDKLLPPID

| Compound | inhibition |
| --- | --- |
| O=C(NCCc1ccccc1)C(=O)NCC1OCCN1S(=O)(=O)c1cccs1 (stereo not given) | 2.86% (inactive) |
| CC(C)(CNC(=O)CNC(=O)C1CCCCC1)N1CCOCC1 | -3.79% (inactive) |
| COc1ccc(CCNC(=O)CSc2nc(-c3ccc(OC)c(OC)c3)ccc2C#N)cc1 | -12.1% (inactive) |
| CCOc1ccccc1N1CCN(C(=O)c2ccc3[nH]c(C)c(C)c3c2)CC1 | 14.2% (active) |
| CN(Cc1ccc(F)cc1Cl)S(=O)(=O)c1cccs1 | 4.05% (inactive) |
| COCCOC(=O)c1sc(=S)n(CCOC)c1N | 19.7% (active) |
| Cc1ccc(NC(=O)NNC(=O)c2sccc2-n2cccc2)cc1 | -1.32% (inactive) |
| CCn1c(CC(=O)Nc2ccc(C)cc2)nnc1SCC(=O)Nc1nc(C)cs1 | -2.24% (inactive) |
| Cc1ccccc1NC(=O)NC1(C(=O)N2CCCC2)CCCCC1 | 5.72% (inactive) |
| O=C(c1ccco1)N1CCN(CC(=O)N(C2CCCCC2)C2CCS(=O)(=O)C2)CC1 (stereo not given) | 5.75% (inactive) |
| COc1ccccc1N1CCN(C(=O)c2ccc(Cl)c(S(=O)(=O)N3CCCC3)c2)CC1 | 1.54% (inactive) |
| COc1ccccc1C(=O)NC(CCSC)C(=O)NNC(=O)c1ccccc1C (stereo not given) | 2.08% (inactive) |
| COc1ccc(-c2nc(CS(=O)CC(=O)NCc3ccccn3)c(C)o2)cc1 (stereo not given) | 25% (active) |
| COC(=O)[C@@H]1CC[C@H](C)[C@@H](c2ccc(C)cc2)N1C(=O)c1ccc(/C=N/O[C@H](C)c2cn([C@@H]3COC[C@H]3O)nn2)cc1 | -1.13% (inactive) |
| Cc1ccsc1/C=C1\SC(N2CCOCC2)=NC1=O | -3.19% (inactive) |
| CSc1nc(-c2ccccc2)nc(C(Cl)Cl)n1 | 3.5% (inactive) |
| CN=C1SC(C(=O)O)CC(=O)N1C (stereo not given) | -2.92% (inactive) |
| COc1ccc(S(=O)(=O)N(CCCN2CCCC2=O)Cc2cc3c(C)ccc(C)c3[nH]c2=O)cc1 | -0.26% (inactive) |
| COc1cccc(NC(=O)N2C3CCCC2CC(NC(C)=O)C3)c1 (stereo not given) | -0.11% (inactive) |
| O=C(COc1ccc2ccccc2c1)N1CCN(C(=O)c2cccs2)CC1 | 1.27% (inactive) |
